Measurements published in PubChem BioAssay (NCI).
The panel holds about 83,000 compounds, 20% with a hit somewhere; the sample as a whole holds those more often.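 Cells were grown in 96-well plates and exposed to the test compound at a single concentration for 48 hours; results are reported as percent growth, with values below 10 considered active.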 Unmarked numbers belong to inactive results. The source made the active and inactive calls.

Assays:
Assay in all cases: NCI-60 one-dose screen, 48 h (100 = growth as untreated, 0 = no growth, -100 = all killed)
[1] = test system: SR leukemia; settings: 10 µM unless noted
[2] = test system: RPMI-8226 leukemia; settings: 10 µM unless noted
[3] = test system: OVCAR-8 ovarian; settings: 10 µM unless noted
[4] = test system: OVCAR-5 ovarian; settings: 10 µM unless noted
[5] = test system: OVCAR-4 ovarian; settings: 10 µM unless noted
[6] = test system: SK-OV-3 ovarian; settings: 10 µM unless noted
[7] = test system: IGROV1 ovarian; settings: 10 µM unless noted
[8] = test system: OVCAR-3 ovarian; settings: 10 µM unless noted
[9] = test system: NCI/ADR-RES ovarian; settings: 10 µM unless noted
[10] = test system: MDA-MB-435 melanoma; settings: 10 µM unless noted
[11] = test system: SW-620 colon; settings: 10 µM unless noted
[12] = test system: MCF7 breast; settings: 10 µM unless noted
[13] = test system: HCT-116 colon; settings: 10 µM unless noted
[14] = test system: HCC-2998 colon; settings: 10 µM unless noted
[15] = test system: KM12 colon; settings: 10 µM unless noted
[16] = test system: T-47D breast; settings: 10 µM unless noted
[17] = test system: BT-549 breast; settings: 10 µM unless noted
[18] = test system: HS 578T breast; settings: 10 µM

In the case of `Brc1cccc(-n2ncc3c(Nc4ccc(-c5nnc(-c6ccccc6)o5)cc4)ncnc32)c1`, the growth [1] is reported as 119%, the growth [2] is reported as 117% and the growth [3] is reported as 97.8%. For the same molecule, the growth [4] was 104%, the growth [5] was 107% and the growth [6] was 110%. The growth [7] was 112%, the growth [8] was 99.6% and the growth [9] was 98.6%. For the same molecule, the growth [10] was 106%, the growth [11] was 99.5% and the growth [12] was 99.5%. It also gave a growth [13] of 94.7%, a growth [14] of 100% and a growth [15] of 102%.
`COc1cccc(NC(=O)c2c(-c3ccccc3)c(-c3ccccc3)n[nH]c2=O)c1` was tested, and the growth [1] was 88.3%, the growth [2] was 86.1% and the growth [3] was 103%. The growth [4] was 97.8%, the growth [5] was 86% and the growth [6] was 99.5%. For the same molecule, the growth [7] was 105%, the growth [8] was 107% and the growth [16] was 87.5%. For the same molecule, the growth [17] was 102%, the growth [10] was 98% and the growth [11] was 98.7%. The growth [12] was 95.9%, the growth [13] was 94.9% and the growth [14] was 94.4%. It also gave a growth [15] of 103%.
For `COc1ccc(C2=NN(C=O)C(c3ccc(OS(=O)(=O)c4ccc(C)cc4)c(OC)c3)C2)cc1` (configuration not stated), the growth [1] was 23.5%, the growth [2] was 40.3% and the growth [3] was 59.6%. For the same molecule, the growth [4] was 89.9%, the growth [5] was 40.5% and the growth [6] was 84.3%. For the same molecule, the growth [7] was 79.1%, the growth [8] was 60.8% and the growth [16] was 40.3%. The growth [17] was 46.4%, the growth [10] was 14.1% and the growth [11] was 48.3%. The growth [12] was 40.2%, the growth [13] was 45.8% and the growth [14] was 74.1%. It also gave a growth [15] of 54.5%.
Molecule `CCCCOc1ncnc2nc[nH]c12` has a growth [1] of 88.7%, a growth [2] of 95.4% and a growth [3] of 99.4%. The growth [4] was 103%, the growth [5] was 102% and the growth [6] was 107%. It also gave a growth [7] of 124%, a growth [18] of 100% and a growth [9] of 105%. The growth [16] was 107%, the growth [17] was 97.6% and the growth [10] was 111%. For the same molecule, the growth [11] was 108%, the growth [12] was 96.9% and the growth [13] was 101%. For the same molecule, the growth [14] was 111%.
`CCOC(=O)NNc1cccc(Cl)c1` gave a growth [1] of 102%, a growth [2] of 98.8% and a growth [3] of 106%. For the same molecule, the growth [4] was 88.3%, the growth [5] was 106% and the growth [6] was 105%. It also gave a growth [7] of 94.9%, a growth [18] of 104% and a growth [9] of 99.3%. The growth [16] was 119%, the growth [10] was 107% and the growth [11] was 102%. For the same molecule, the growth [12] was 105%, the growth [13] was 111% and the growth [14] was 99.9%. The growth [15] was 116%.
`NC(=Nc1ccccc1)SCCCSC(N)=Nc1ccccc1` gave a growth [1] of 94.6%, a growth [2] of 73.4% and a growth [3] of 86.4%. It also gave a growth [4] of 86.4%, a growth [5] of 76.8% and a growth [6] of 97.3%. The growth [7] was 80.1%, the growth [18] was 89% and the growth [9] was 85.5%. It also gave a growth [16] of 70.1%, a growth [17] of 92.9% and a growth [10] of 89.8%. For the same molecule, the growth [11] was 95.4%, the growth [12] was 90.9% and the growth [13] was 90.5%. For the same molecule, the growth [14] was 99.2% and the growth [15] was 94.7%.
With `Cc1ccc(Nc2nc(NCCO)c3ccccc3n2)cc1C` the growth [1] was 19%, the growth [2] was 19.7% and the growth [3] was 9.74% (active). For the same molecule, the growth [4] was 25.6%, the growth [5] was 50.6% and the growth [6] was -0.684% (active). The growth [7] was 20.2%, the growth [8] was -9.61% (active) and the growth [16] was 55.9%. For the same molecule, the growth [17] was 37.7%, the growth [10] was -35.8% (active) and the growth [11] was 13.5%. The growth [12] was 24.4%, the growth [13] was 16.5% and the growth [14] was 11.6%. The growth [15] was 9.68% (active).
In the case of `CN(C)c1ccc(/C=C(\C#N)c2nc3ccccc3n2C)cc1`, the growth [1] is reported as 29.2%, the growth [2] is reported as 15.8% and the growth [3] is reported as 40.3%. For the same molecule, the growth [4] was 64.3%, the growth [5] was 55.2% and the growth [6] was 34.8%. The growth [7] was 32.3%, the growth [8] was -8.87% (active) and the growth [9] was 27.6%. For the same molecule, the growth [16] was 40.2%, the growth [17] was 39.7% and the growth [10] was -26.2% (active). The growth [12] was 17.9%, the growth [13] was 33.2% and the growth [14] was 61.3%. For the same molecule, the growth [15] was 26.2%.
Molecule `CCC1CCc2nc3sc(C(=O)Nc4cccc(F)c4)c(N)c3cc2C1` (configuration not stated) has a growth [1] of 12.5%, a growth [2] of 44.9% and a growth [3] of 86.6%. For the same molecule, the growth [4] was 90.5%, the growth [5] was 99.2% and the growth [6] was 83.1%. For the same molecule, the growth [7] was 89.2%, the growth [18] was 79.5% and the growth [9] was 61.8%. The growth [16] was 89.9%, the growth [17] was 88.1% and the growth [10] was -12.6% (active). It also gave a growth [11] of 40.6%, a growth [12] of 12.6% and a growth [13] of 60%. It also gave a growth [14] of 91.6% and a growth [15] of 41.3%.
`Cc1cc(C#Cc2ccccc2)ccc1-n1c(/C=C/c2ccc(F)cc2)nc2ccccc2c1=O` was tested, and the growth [1] was 64.8%, the growth [2] was 25.6% and the growth [3] was 90.6%. For the same molecule, the growth [4] was 106%, the growth [5] was 57.6% and the growth [6] was 89.9%. For the same molecule, the growth [7] was 95.2%, the growth [18] was 93.3% and the growth [9] was 83.3%. For the same molecule, the growth [16] was 41%, the growth [17] was 90.4% and the growth [10] was 66.9%. The growth [11] was 47.8%, the growth [13] was 46% and the growth [14] was 86.6%. It also gave a growth [15] of 62.5%.
With `COc1ccc(Br)c2ccccc12` the growth [1] was 96%, the growth [2] was 105% and the growth [3] was 99.7%. For the same molecule, the growth [4] was 110%, the growth [5] was 117% and the growth [6] was 115%. For the same molecule, the growth [8] was 112%, the growth [18] was 112% and the growth [9] was 118%. It also gave a growth [16] of 97.9%, a growth [17] of 123% and a growth [10] of 105%. For the same molecule, the growth [11] was 106%, the growth [12] was 100% and the growth [13] was 108%. For the same molecule, the growth [14] was 104% and the growth [15] was 109%.
`CCCCCCCCCCCCCCCCOc1ccc(S(=O)(=O)N(C)C)cc1[N+](=O)[O-]` gave a growth [1] of 81.6%, a growth [2] of 107% and a growth [3] of 102%. For the same molecule, the growth [4] was 101%, the growth [5] was 101% and the growth [6] was 79.2%. The growth [7] was 98.5%, the growth [8] was 117% and the growth [9] was 115%. The growth [10] was 107%, the growth [11] was 113% and the growth [12] was 95.8%. For the same molecule, the growth [13] was 98.2%, the growth [14] was 122% and the growth [15] was 112%.
In the case of `CCN(CC)CCCC(C)N/C(c1cccc(OC)c1)=c1\c(=O)[nH]n(-c2c3ccccc3nc3ccccc23)c(=O)\c1=C(/NC(C)CCCN(CC)CC)c1cccc(OC)c1` (configuration not stated), the growth [1] is reported as 0.449% (active), the growth [2] is reported as -37.3% (active) and the growth [3] is reported as -7.7% (active). For the same molecule, the growth [4] was 1.41% (active), the growth [5] was -48.1% (active) and the growth [6] was -10.1% (active). For the same molecule, the growth [7] was -6.96% (active), the growth [8] was -36.6% (active) and the growth [16] was -26.7% (active). For the same molecule, the growth [17] was -5.18% (active), the growth [10] was -91.1% (active) and the growth [11] was -21.6% (active). The growth [12] was -12.7% (active), the growth [13] was -9.94% (active) and the growth [14] was -72.7% (active). For the same molecule, the growth [15] was -47.4% (active).
With `CN(C)c1ccc(Nc2c3ccccc3nc3ccccc23)cc1` the growth [1] was -8.36% (active), the growth [2] was 17.2% and the growth [3] was 23.5%. For the same molecule, the growth [4] was 43.7%, the growth [5] was 1.57% (active) and the growth [6] was 22%. For the same molecule, the growth [8] was -11.7% (active), the growth [18] was 25.2% and the growth [9] was 12.5%. For the same molecule, the growth [16] was 11.1%, the growth [17] was 44.5% and the growth [10] was 19.4%. The growth [11] was 13.6%, the growth [12] was 5.1% (active) and the growth [13] was 5.58% (active). For the same molecule, the growth [14] was 0.72% (active) and the growth [15] was 18%.
`COc1ccc(-c2cn(-c3cccc(C(=O)/C=C/c4ccc(O)c(OC)c4)c3)c(=O)[nH]2)cc1` was tested, and the growth [1] was 7.01% (active), the growth [2] was -40.4% (active) and the growth [3] was 11.7%. The growth [4] was 33%, the growth [5] was 33.6% and the growth [6] was 53.6%. For the same molecule, the growth [7] was -32.8% (active), the growth [8] was -1.7% (active) and the growth [9] was 12.7%. For the same molecule, the growth [16] was 32.1%, the growth [10] was 20.5% and the growth [12] was 15.2%. For the same molecule, the growth [13] was -35.4% (active), the growth [14] was 17.5% and the growth [15] was -58.7% (active).
For `CS(=O)(=O)Nc1cc(-c2cc3ncc(C#N)c(Nc4ccc(Oc5ccccc5)c(Cl)c4)c3s2)cnc1Cl`, the growth [1] was 20.5%, the growth [2] was 62.7% and the growth [3] was 50.6%. For the same molecule, the growth [4] was 75.9%, the growth [5] was 57.6% and the growth [6] was 43.4%. For the same molecule, the growth [7] was 11%, the growth [8] was 50.7% and the growth [9] was 72.2%. For the same molecule, the growth [17] was 51%, the growth [10] was 67.4% and the growth [11] was 48%. The growth [12] was 26.5%, the growth [13] was 45.1% and the growth [15] was 56.8%.
`Oc1ccc(Cl)cc1-c1cc(-c2ccccc2Cl)[nH]n1` was tested, and the growth [1] was 41.9%, the growth [2] was 42.3% and the growth [3] was 71.1%. For the same molecule, the growth [4] was 87.9%, the growth [5] was 13.3% and the growth [6] was 76.9%. The growth [7] was 34.2%, the growth [8] was 21.2% and the growth [16] was 11.1%. It also gave a growth [17] of 76.2%, a growth [10] of 48.1% and a growth [11] of 74.7%. For the same molecule, the growth [12] was 9.57% (active), the growth [13] was 55.8% and the growth [14] was 31.1%. It also gave a growth [15] of 19.7%.
